From article PMC11062922 (Nature Chemical Biology, 2023)

Columns and labels:
Parameters in all cases: species or system human, MV4-11 + K-562 + COLO205 + SK-N-BE2 + OVCAR-8
Details in all cases: compound concentrations: 100 nM and 1000 nM (sheet 'Samples')
EPHB1 = tested on: EPHB1
FLT3 = tested on: FLT3
[1] = tested on: JAK1(JH2domain-pseudokinase)
[2] = tested on: JAK2(JH1domain-catalytic)
LCK = tested on: LCK
MAP3K4 = tested on: MAP3K4
MEK5 = tested on: MEK5
MERTK = tested on: MERTK
MLK1 = tested on: MLK1
MLK3 = tested on: MLK3
NEK2 = tested on: NEK2
NEK3 = tested on: NEK3
NEK6 = tested on: NEK6
NEK9 = tested on: NEK9
PKAC-beta = tested on: PKAC-beta
[3] = tested on: RSK1(Kin.Dom.1-N-terminal)
SLK = tested on: SLK
SRC = tested on: SRC
STK16 = tested on: STK16
SYK = tested on: SYK

Measured: Kinobeads Data
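Note: kinobeads ε competition pulldown from cell lysate, compound preincubated 45 min at 4 °C, bound kinases quantified by LC–MS/MS relative to DMSO control.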

COc1cc(Nc2ncc3c(C)nc(-c4cc5ccccc5[nH]4)n3n2)cc(OC)c1OC [GW869516X]
no target: all assays above
